Experimental data: PubChem BioAssay (Tox21)
Inconclusive results are not listed. Activity calls are given as the source filed them. Unless noted, the call rests on the fitted dose curve; in most records, active means well fitted curve in the direction sought with a large enough effect in the repeat runs; inconclusive means weak or mixed curves; inactive means no such curve, though single readings can be large; an effect the other way counts as inactive or inconclusive.

What was measured:
[1] = qHTS assay for small molecules that induce genotoxicity in human embryonic kidney cells expressing luciferase-tagged ATAD5 (AID 651632); further: nearly all actives have a fitted effect of over 15% in size
Summary of the method: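 Genotoxicity read-out via ATAD5-luciferase: HEK293T cells, 16 hr compound incubation at 37C, Amplite detection.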

[2] = qHTS assay for small molecule agonists of the p53 signaling pathway - cell viability (AID 651633; calls by dose curve;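 further: p53RE-bla HCT reporter cells with a stable beta-lactamase p53 reporter; series mostly up to about 83 µM; nearly all actives have a fitted effect of over 30% in size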)
Summary of the method: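 Viability counter-read: CellTiter-Glo luminescence (30 min, room temperature) in the same p53RE-bla plates. These plates had been exposed to compounds for 16 h at 37 C.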

[3] = qHTS assay for small molecules that induce genotoxicity in human embryonic kidney cells expressing luciferase-tagged ATAD5 - cell viability (AID 651634; calls by dose curve; further: nearly all actives have a fitted effect of over 25% in size)
Summary of the method: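 Live-cell protease activity (CellTiter-Fluor, fluorescence) indicates viability. HEK293T cells with luciferase-tagged ATAD5; 15.5 hr compound treatment at 37C.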

[4] = qHTS assay for small molecule disruptors of the mitochondrial membrane potential - cell viability (AID 720634; calls by dose curve;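 further: human HepG2 liver cancer cells; series mostly up to about 83 µM; nearly all actives have a fitted effect of over 20% in size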)
Summary of the method: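 Human hepatoma HepG2 cells were treated for 1 hr with test chemicals, then given m-MPI dye and CellTiter-Glo. Cell viability reflects luminescence proportional to cellular ATP.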

[5] = qHTS assay to test for compound auto fluorescence at 590 nm (red) in HepG2 cells (AID 720674)
Summary of the method: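 Red autofluorescence (Ex/Em 540/590 nm, Rose Bengal sodium equivalents) was measured in HepG2 cells, 2,000 per well in MEM plus 10% FBS, plated overnight at 37 C. Readings were taken 1 hr after adding 23 nL compound or DMSO, at 37 C and 5% CO2.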

[6] = qHTS assay to test for compound auto fluorescence at 535 nm (green) in HepG2 cells (AID 720675)
[7] = qHTS assay to test for compound auto fluorescence at 460 nm (blue) in HEK293 cells (AID 720678)
Summary of the method: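 Intrinsic compound fluorescence is recorded in live HEK293 cultures after overnight incubation at 37C, 5% CO2, using excitation 405 nm and emission 460 nm. Values are referenced to triamterene.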

[8] = qHTS assay to test for compound auto fluorescence at 590 nm (red) in HEK293 cells (AID 720679)
Summary of the method: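 Red autofluorescence, HEK293 cells: 2,000 cells/well; attach 4-5 hr 37C; add 23 nL cpd or DMSO; incubate o/n 37C 5% CO2; read Ex540/Em590; Rose Bengal sodium reference.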

[9] = qHTS assay for small molecule disruptors of the mitochondrial membrane potential (AID 720635)
Summary of the method: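 Mitochondrial membrane potential tracked with Mito-MPS dye, red aggregates (ex 540/em 590 nm) against green monomers (ex 490/em 535 nm). Compound treatment 1 hr at 37C, dye 30 min in HepG2.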

Measured: Potency

O=S(=O)(O)c1cc(O)c2ccc(Nc3ccccc3)cc2c1
inactive: [1] | [2] | [3] | [4] | [5] | [6] | [7] | [8]

CC(C)(C)c1cc(CCC(=O)NN)cc(C(C)(C)C)c1O
inactive: [1] | [2] | [3] | [4] | [5] | [6] | [7] | [8]

Cc1ccc2c(c1)OCC(=O)CO2
inactive: [1] | [2] | [3] | [4] | [9] | [5] | [6] | [7] | [8]

CN(C)CCOCCO
inactive: [1] | [2] | [3] | [4] | [9] | [5] | [6] | [7] | [8]

CCOC(=O)/C=C/c1ccccc1
inactive: [1] | [2] | [3] | [4] | [9] | [5] | [6] | [7] | [8]

O=C(O)c1ccc(Cl)cc1Cl
inactive: [1] | [2] | [3] | [4] | [5] | [6] | [7] | [8]

COC(=O)c1ccccc1C(=O)c1ccc(OCCN2CCCCC2)cc1
inactive: [1] | [2] | [3] | [4] | [9] | [5] | [6] | [7] | [8]

CC(=O)NCCCCCC(=O)O
inactive: [1] | [2] | [3] | [4] | [9] | [5] | [6] | [7] | [8]

Cc1cc(C(C)(C)C)c(O)c(C)c1CC1=NCCN1
inactive: [1] | [2] | [3] | [4] | [9] | [5] | [6] | [7] | [8]

C=C(C)C1CCC(C)(O)CC1 (centres undefined)
inactive: [1] | [2] | [3] | [4] | [9] | [5] | [6] | [7] | [8]

COc1ccc(Br)c(C)c1
inactive: [1] | [2] | [3] | [4] | [9] | [5] | [6] | [7] | [8]

CCNC(=O)C1CC(C)CCC1C(C)C (centres undefined)
inactive: [1] | [2] | [3] | [4] | [5] | [6] | [7] | [8]

CCOC(=O)[C@H](CCc1ccccc1)N[C@@H](C)C(=O)N1C(=O)N(C)C[C@H]1C(=O)O
inactive: [1] | [2] | [3] | [4] | [9] | [5] | [6] | [7] | [8]

C[Si](C)(C)C
inactive: [1] | [2] | [3] | [4] | [9] | [5] | [6] | [8]

O=S(=O)(O)CCN1CCN(CCO)CC1
inactive: [1] | [2] | [3] | [4] | [9] | [5] | [6] | [7] | [8]

CC(C)NCC(O)COc1ccc(COCCOC(C)C)cc1 (centres undefined)
inactive: [1] | [2] | [3] | [4] | [9] | [5] | [6] | [7] | [8]
